Source: PubChem
Only a sample is shown.
aSyn UTR act = Activators via SNCA 5'UTR binding, MLPCN | alpha-synuclein 5'UTR reporter, activators screen | activity score, % (tested at 7.5 µM), hits read low | 7.1% of 300,000 active | AID 1814; in the data active means activity score below about -60%
* = called active by the depositor.

How did CC(=O)c1ccc(N2Cc3ccccc3C2=NC(=O)c2cccs2)cc1 do in these assays?
aSyn UTR act: -69*

What do the screens show for `COc1ccc(-c2cc(=O)c3cc(O)ccc3o2)cc1`?
aSyn UTR act: -121*

Results for O=C(Nc1nc2c(s1)CCCC2)c1ccc(Br)s1 ?
aSyn UTR act: -93*

Results for c1ccc(-c2nc3ccccc3o2)nc1 ?
aSyn UTR act: -70*

Results for O=C(NCc1cccs1)c1ccc(N2CCCC2=O)cc1 ?
aSyn UTR act: -106*

What do the screens show for `Cc1ccc(C(=O)Nc2ncc(C)s2)o1`?
aSyn UTR act: -119*

How did N#Cc1ccc(CO/N=C/c2ccccc2)cc1 do in these assays?
aSyn UTR act: -95*

How did O=C(O)c1cc(N/N=C/c2ccc3c(c2)OCO3)ccc1Cl do in these assays?
aSyn UTR act: -73*

What do the screens show for `CC1CCCCN1C(=O)CSc1nc2ccsc2c(=O)n1Cc1ccccn1` (stereo not drawn)?
aSyn UTR act: -120*

Results for Cc1ccc(OC(=O)c2oc3ccc(F)cc3c2C)c(C)c1 ?
aSyn UTR act: -112*

Results for COc1cc(/C=N/O)ccc1OCc1ccccc1Cl ?
aSyn UTR act: -113*

Results for O=C(NCCCN1CCOCC1)C(=O)N/N=C/c1c2ccccc2cc2ccccc12 ?
aSyn UTR act: 67

What do the screens show for `CC(=O)c1cc(NC(=O)c2ccc(C)cc2)c(=O)oc1/C=C/N(C)C`?
aSyn UTR act: -78*

How did CSc1ccc(/C=N/NC(=O)c2ccccc2Cl)cc1 do in these assays?
aSyn UTR act: -109*

How did CC[C@H](CO)Nc1nc(Nc2cccc(Cl)c2)c2ncn(C(C)C)c2n1 do in these assays?
aSyn UTR act: 57

How did Cc1cccc(C(=O)NC(C(=O)Nc2nc(-c3ccccn3)cs2)C(C)C)c1 (stereo not drawn) do in these assays?
aSyn UTR act: 81

How did COc1ccc2c(c1)C1=NN(/C(C)=C/C(C)=O)C(c3ccc(F)cc3)C1CC2 (stereo not drawn) do in these assays?
aSyn UTR act: -78*

Results for CC(C)(C)c1ccc(C(=O)NC(=S)Nn2cnnc2)cc1 ?
aSyn UTR act: -76*

What do the screens show for `COc1ccc(-c2cc(=O)c3cc(C)ccc3[nH]2)cc1`?
aSyn UTR act: -63*

What do the screens show for `COc1ccc(NC(=O)c2cc(C3CC3)on2)c(OC)c1`?
aSyn UTR act: -200*

What do the screens show for `O=C(Nc1ccc(NC(=O)C2CC2)nc1)c1ccco1`?
aSyn UTR act: -121*

What do the screens show for `Cc1c(C(=O)NCc2cccnc2)sc2nc(-c3ccc(F)cc3)cn12`?
aSyn UTR act: -144*

How did Cn1cccc1/C=C1\SC(=Nc2cccc(O)c2)NC1=O do in these assays?
aSyn UTR act: -241*

What do the screens show for `CCOC(=O)c1c(C)[nH]c(N=Nc2cccc(C)c2)c1C`?
aSyn UTR act: -211*

What do the screens show for `O=C(N/N=C/c1cn(-c2cccs2)nc1-c1ccccc1)c1ccccc1Br`?
aSyn UTR act: -73*

What do the screens show for `CCOc1cc(/C=C2\CCC/C(=C\c3cc(Cl)c(O)c(OCC)c3)C2=O)cc(Cl)c1O`?
aSyn UTR act: -329*

How did Oc1ccc(/C=N/Nc2cccc3cccnc23)c(O)c1 do in these assays?
aSyn UTR act: -405*

What do the screens show for `O=S(=O)(Nc1cc(Sc2cccc3cccnc23)c(O)c2ccccc12)c1ccccc1`?
aSyn UTR act: -139*

What do the screens show for `O=c1nc2sc3ccccc3n2c(=O)n1-c1ccc(Cl)cc1`?
aSyn UTR act: -189*

What do the screens show for `COc1ccc(N2CCN(C(=O)c3ccc(Cn4c(=S)[nH]c5ccc(N6CCOCC6)cc5c4=O)cc3)CC2)cc1`?
aSyn UTR act: -111*

How did CCOc1ccc(C(=O)OCC(=O)c2c(N)n(C)c(=O)n(C)c2=O)cc1OCC do in these assays?
aSyn UTR act: -118*

How did N/C(Cc1nc(-c2ccc(Cl)cc2)cs1)=N/O do in these assays?
aSyn UTR act: -67*

How did COc1cc(C=O)ccc1OCc1cccc(Br)c1 do in these assays?
aSyn UTR act: -152*

What do the screens show for `Fc1ccc(/C=N/NC2=Nc3cccc4cccc2c34)cc1`?
aSyn UTR act: -294*

How did COC(=O)c1sccc1NC(=O)/C=C/c1c(Cl)cccc1Cl do in these assays?
aSyn UTR act: -139*

What do the screens show for `FC(F)(F)Oc1ccc(Nc2nc3ccccc3o2)cc1`?
aSyn UTR act: -260*

What do the screens show for `CCCCOc1ccc(-c2csc(N)n2)cc1[N+](=O)[O-]`?
aSyn UTR act: -141*

How did Cc1ccc(/C=N/Nc2ccc(Cl)nn2)cc1 do in these assays?
aSyn UTR act: -151*

How did COc1ccc(CC(=O)Nc2ccccc2C(=O)NCCc2ccccc2)cc1 do in these assays?
aSyn UTR act: -101*

What do the screens show for `CCOc1cccc(Nc2ccc([N+](=O)[O-])cn2)c1`?
aSyn UTR act: -102*

What do the screens show for `CCOc1ccc2nc(NC(=O)Cn3[nH]c(=O)c4ccccc4c3=O)sc2c1`?
aSyn UTR act: -105*

Results for C=CCNc1oc(/C=C/c2ccccc2)nc1C#N ?
aSyn UTR act: -152*

What do the screens show for `O=C(NN=C1CCCC1)c1n[nH]c2c1CCCC2`?
aSyn UTR act: -73*

What do the screens show for `N#Cc1ccc(C(=O)NC2CCCCCCC2)cc1`?
aSyn UTR act: -132*

How did O=C(Nc1ccc(Cl)cc1)c1sccc1-n1cccc1 do in these assays?
aSyn UTR act: -66*

Results for CCOC(=O)c1sc(=NC(=O)c2c(F)cccc2F)n(C)c1C ?
aSyn UTR act: -103*

What do the screens show for `O=C(CSc1nnc(-c2ccc(Br)cc2)o1)Nc1cccc(C(=O)O)c1`?
aSyn UTR act: 98

What do the screens show for `COc1ccc(/C(N)=N/OC(=O)CSc2ccccc2)cc1OC`?
aSyn UTR act: -125*

What do the screens show for `CC(=O)Cn1cnc2c(cnn2-c2ccc(C)c(C)c2)c1=O`?
aSyn UTR act: -106*

How did Cc1cc(C)nc(N/N=C/c2sccc2C)n1 do in these assays?
aSyn UTR act: -82*

How did Cc1ccccc1N/N=C1\CCCNC1=O do in these assays?
aSyn UTR act: -100*

How did O=C(N=C1c2ccccc2CN1c1ccc(F)c(Cl)c1)c1cccnc1Cl do in these assays?
aSyn UTR act: -106*

How did COC(=O)c1sc(-c2ccc(C(C)(C)C)cc2)cc1NC(=O)c1ccccc1C(=O)O do in these assays?
aSyn UTR act: -67*

Results for O=C(CSCC(=O)Nc1ccccc1)N/N=C/c1c(O)ccc2ccccc12 ?
aSyn UTR act: 76

Results for COc1ccc(C(=O)Nc2sc3c(c2C(=O)O)CC(C)(C)OC3)cc1 ?
aSyn UTR act: 63

How did CC(C)n1cc(NC(=O)c2cc(-c3ccccc3)on2)cn1 do in these assays?
aSyn UTR act: -218*

What do the screens show for `CC(=O)c1sc(NC(=O)c2cccc(C)c2)nc1C`?
aSyn UTR act: -131*

Results for O=C(Nc1cccc(Cl)c1)N1CCN(Cc2ccccc2)CC1 ?
aSyn UTR act: -159*

How did O=C(Cc1ccccn1)c1ccc(Cl)cc1 do in these assays?
aSyn UTR act: -164*

What do the screens show for `Cn1nnc2cc(NC(=O)Nc3cccc(Cl)c3)ccc21`?
aSyn UTR act: -151*

Results for Cc1ccc(/C=N/NC(=O)Cc2ccc(Cl)cc2)c(O)c1 ?
aSyn UTR act: 66

Results for CCOC(=O)c1ccc(COC(=O)c2ccc(-c3nnc(-c4ccccc4)o3)cc2)o1 ?
aSyn UTR act: -91*

Results for COCCn1c(C)cc(C(=O)COC(=O)c2ccc([N+](=O)[O-])o2)c1C ?
aSyn UTR act: -90*

How did COc1ccc(CN(C(=O)c2cc3ccccc3oc2=O)C2CCCCC2)cc1OC do in these assays?
aSyn UTR act: -65*

What do the screens show for `O=C(NC1CCCCCC1)c1ccc2c(=O)n3c(nc2c1)CCCCC3`?
aSyn UTR act: -72*
